# CRFR2-BP antag: CRF-BP/CRF-R2 complex antagonism. inhibition, % at 11.8 µM. HEK293 CRF-R2/CRF-BP, CRF-induced calcium fluorescence. 350,000 compounds, 0.59% hits;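 active means inhibition of the ligand-induced calcium signal above about 50% at the single tested concentration, limit read from the data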
# PABP FP inh: blocks human PABP binding to poly(A) RNA. inhibition, % at 35 µM. fluorescence polarization. P11940. AID 2014. 290,000 compounds, 1% hits;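 further: calls also rest on retests at 20 µM and on dose response follow-up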
# PHOSPHO1 block: inhibitors of human PHOSPHO1 phosphatase; recombinant PHOSPHO1, absorbance phosphatase assay; Q8TCT1; inhibition, % at 13.3 µM; 290,000 compounds, 1.1% hits; in the data active means inhibition above about 60%
# Target sequence (Q8TCT1 whole entry, looked up): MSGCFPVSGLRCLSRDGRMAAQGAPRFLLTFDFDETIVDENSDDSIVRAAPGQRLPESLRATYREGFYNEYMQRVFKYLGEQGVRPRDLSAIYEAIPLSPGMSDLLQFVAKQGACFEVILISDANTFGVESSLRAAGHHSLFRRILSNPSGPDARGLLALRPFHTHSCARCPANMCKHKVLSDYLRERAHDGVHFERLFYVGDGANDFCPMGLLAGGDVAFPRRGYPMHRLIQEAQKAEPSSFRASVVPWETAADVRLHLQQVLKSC
# MLLE-PAM2 inh: blocks PAM2 peptide binding to the PABP1 MLLE domain | P11940 | GST-MLLE / FITC-PAM2 fluorescence polarization | inhibition, % at 20 µM | 360,000 compounds, 0.36% hits | AID 588489; in the data active means inhibition above about 35%, passing the limit was not always enough;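 further: plate controls were DMSO wells with GST-MLLE for no effect and wells lacking GST-MLLE protein for full effect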
# eIF4H FP inh: inhibitors of RNA binding by human eIF4H. 290,000 compounds, 0.94% hits. AID 2012. inhibition, % at 35 µM. eIF4H fluorescence polarization binding assay. Q15056;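 further: calls also rest on retests at 20 µM and on dose response follow-up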
# An asterisk follows results filed as active; i = inactive; ? = inconclusive; · = no result given; + = active, no number. Most compounds without a hit are left out; they make up all but 2.6% or so of the library. Unless noted, how the calls were made is not given here.
SMILES,CRFR2-BP antag,PABP FP inh,PHOSPHO1 block,MLLE-PAM2 inh,eIF4H FP inh
O=C(CSc1nccn(-c2ccc(Br)cc2)c1=O)Nc1ccccc1F,-16,·,·,35,·
Cc1cccc(C(=O)Oc2ccc(/C=N/NC(=O)c3ccccc3O)cc2)c1,5,-2,-4,-2,3
CCOc1ccc(NC(=O)C2CCC(C)(C(=O)O)C2(C)C)cc1 (centres undefined),-18,?,-13,-5,130*
COc1cccc(C(C)(O)c2nc(-c3ccc(N(C)C)cc3)cs2)c1 (centres undefined),·,·,·,5,·
COc1cc(/C=C2\SC(=O)N(Cc3ccc(Cl)cc3)C2=O)cc([N+](=O)[O-])c1O,55*,5,53,-5,15
CCOC(=O)CC(NS(=O)(=O)c1ccc(OC)c(OC)c1)c1cccc([N+](=O)[O-])c1 (centres undefined),-5,15,0,-8,7
Cc1cccnc1NC(=S)Nc1ccc(F)cc1F,-2,-1,20,38,-6
COc1ccc(-n2ccnc(SCC(=O)NC3CCCCC3)c2=O)cc1,1,-4,-10,24,-9
CC1=CC(=O)c2c(O)ccc(O)c2C1=O,·,111*,28,·,112*
COc1ccc(OCCSCc2nnc(NC(=O)Nc3ccc(Cl)cc3)s2)cc1,-69,1,9,-21,-3
CC1(C2CCC3(C)OC3C2)CO1 (centres undefined),-7,·,·,13,·
O=C(O)C(O)c1ccco1 (centres undefined),-9,7.9*,21,-7,104*
CCN(CC)c1ccc(NC(=O)Cn2cc3c(n2)CCC(C)C3)c(C)c1 (centres undefined),-26,-4,83*,-3,5
COC(=O)c1ccc2nc(C3CCCCC3)c(Cc3cccc(Cl)c3)n2c1,·,·,·,-1,·
CN(C)c1ccc(N=Cc2ccco2)cc1,13,25,23,14,38
CC(C)(C)C1CCC(OC(=O)C[N+]2(C)CCCCC2)CC1 (centres undefined),-11,2,-20,-129,-12
Cc1ccc(C(=O)n2cnnc2N)cc1C,-2,0,61*,-12,-7
COc1ccc(-c2csc(NC(=O)c3ccccc3NS(=O)(=O)c3ccc(C)cc3)n2)cc1,58*,1,-20,-2,8
CCOC(=O)c1c(CN2CCCCC2)n(C)c2cc(Br)c(OC)cc12,14,6,64*,0,-3
COC(=O)CCC(=O)NC(=S)Nc1sc(C)c(C)c1C(N)=O,24,0,10,15,?
Cn1c(COc2ccc3ccccc3c2)nnc1SCC(=O)O,9,13,62*,-35,-4
CC1(C(=O)Nc2ccc3[nH]ncc3c2)CCN1C(=O)C/C=C/c1ccccc1 (centres undefined),·,·,·,10,·
Cc1ccc(S(=O)(=O)N2CCOCC2)cc1C(=O)NC1=NCCS1,8,·,·,-4,·
CCOC(=O)C1=CCC(c2ccc(C)cc2)N(S(=O)(=O)c2ccc(C)cc2)C1 (centres undefined),·,·,·,11,·
Cn1c(=O)c2cc(NC(=O)CCc3ccccc3)ccc2n1-c1ccccc1F,·,·,·,-10,·
SMILES,CRFR2-BP antag,PABP FP inh,PHOSPHO1 block,MLLE-PAM2 inh,eIF4H FP inh
Cc1ccc(C)n1-c1ccccc1N1CCCCC1,-3,8,63*,19,6
Cc1ccc(OCCOC(=O)Cn2nc(C)c([N+](=O)[O-])c2C)cc1,54*,3,44,-16,14
COCCN(CC(=O)Nc1cccc(C)c1C)C(=O)/C=C/c1ccc2c(c1)OCCO2,-17,·,·,-62,·
CC(=O)c1ccc(-n2c(-c3cc(-c4ccsc4)n[nH]3)n[nH]c2=S)cc1,30,9,65*,-13,4
COC(=O)CSc1ncnc2c1sc1nc3c(cc12)COC(C)(C)C3,-5,94,8,-9,+
CC(C)(C)c1ccc(C(=O)N/C(=C\c2cccs2)C(=O)N2CCOCC2)cc1,-24,8,19,-4,-2
O=C(c1cc2nc(-c3ccccc3)cc(-c3ccccc3)n2n1)N1CCN(C(=O)c2ccco2)CC1,55*,2,4,3,-2
O=C(c1ccc(N2CCCCC2)c([N+](=O)[O-])c1)N1CCOCC1,5,-9,43,-2,-2
CN1N=C(N)c2cn(C3OC(COP(=O)(O)O)C(O)C3O)c3ncnc1c23 (centres undefined),-50,·,·,51*,·
Nc1c(C(=O)Nc2ccc(F)cc2)sc2nc(-c3ccco3)ccc12,-18,91*,35,-2,99*
N/C(Cc1ccc([N+](=O)[O-])cc1)=N\OC(=O)c1ccc(Br)cc1,62*,?,5,2,2
N#Cc1ccccc1OCC(O)CS(=O)(=O)c1ccccc1 (centres undefined),2,3,20,-9,3
CCOc1ccc(C2C(C#N)=C(N)N(c3sc4c(c3C#N)CCCC4)C3=C2C(=O)CCC3)cc1 (centres undefined),7,30*,56,-24,?
CCOC(=O)C1CCCN(C(=O)c2cccc(OC(F)(F)F)c2)CC1 (centres undefined),·,·,·,-6,·
CN1CCN(c2nc(NCc3ccco3)nc(N)c2[N+](=O)[O-])CC1,-9,1,60*,8,1
CNC(=O)c1cc(C(=O)c2ccccc2C(F)(F)F)c[nH]1,-37,-5,-26,13,-11
CCNc1ccc2noc3c2c1C(=O)c1ccccc1-3,-179,4,4,i,?
O=C(CSc1ccccc1)N1CCN(c2ccccn2)CC1,-12,-11,42,25,-8
CCC1(C)Cc2c(C#N)c(N)sc(=S)c2CO1 (centres undefined),5,48,90*,25,42
CC1=NN(C(=O)c2csc(C)c2)C(O)(C(F)(F)F)C1 (centres undefined),-6,4,12,8,6
CC(C)(C)CC(C)(C)NC(=S)Nc1ccc2nc(-c3ccccn3)c(-c3ccccn3)nc2c1,-57,27,96*,14,26
CC(C)(C)n1nc2c(c1NC(=O)Cc1cccc3ccccc13)CS(=O)C2 (centres undefined),-1,18,63*,-8,21
C[C@@H]1CN([C@H](C)CO)C(=O)Cc2cc(NC(=O)Nc3ccccc3)ccc2O[C@@H]1CN(C)Cc1ccc2c(c1)OCO2,7,·,·,-2,·
O[C@@H]1CN(Cc2cccs2)[C@@H](c2ccc(Cl)cc2)C[C@H]1n1cc(-c2ccc(F)cc2)nn1,-5,·,·,16,·
O=C(/C=C/c1ccc(F)cc1)Nc1nc2ccccc2[nH]1,·,59*,9,·,+
SMILES,CRFR2-BP antag,PABP FP inh,PHOSPHO1 block,MLLE-PAM2 inh,eIF4H FP inh
NC(=O)SCC(=O)Nc1cccc(Cl)c1,2,2,31,37,-8
Cc1ccc2c(c1)-c1c(ssc1=S)C(C)(C)N2C(=O)c1ccco1,-1,-10,-8,48*,1
Cc1oc2ccc(O)cc2c1C(=O)c1ccc(Cl)cc1,-4,-1,8,-2,-8
CC(=O)C1=C(C)NC(SCC(=O)c2ccc(Cl)cc2)=C(C#N)C1CC(C)C (centres undefined),24,10,87*,-15,-4
Cc1ccc([N+](=O)[O-])cc1S(=O)(=O)Nc1cccc(S(=O)(=O)Nc2ccccc2C(=O)O)c1,18,·,·,-8,·
COc1ccc(CNc2ccccc2SC)cc1OC,27,12,38,17,-7
Cc1noc(C)c1S(=O)(=O)N1CCC(C(=O)N2CCN(c3ccc(F)cc3)CC2)CC1,60*,0,0,·,0
